Bioassay records (PubChem BioAssay)
Rows were chosen to be rich in hits. Some 21% of all compounds tested hit in one or more screens of this group.
Shiga toxin inh: inhibitors of Shiga toxin in Vero cells; 9.2% of 290,000 active; Vero cells, Shiga toxin protein synthesis inhibition reporter; AID 2315; inhibition, % at 38.7 µM; in the data active = inhibition mostly above about 28%, no sharp cut-off; inactive = mostly below about 43%; also: 0% is about no effect
Pf growth 48h: inhibits P. falciparum growth in the first generation, 48 h; P. falciparum luciferase growth in erythrocytes, 48 h; Potency, µM (series often up to 28.7 µM), for the others: top-dose activity change, negative = inhibition, actives largely listed as inhibitors; 5.9% of 310,000 active; AID 504832; also: potency is read from the fitted curve at half-maximal effect; % is scaled to controls: 0 for no effect and ±100 for the full control effect
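Compounds are pin-transferred into medium, infected erythrocytes (2% hematocrit, 0.1% parasitemia final) are added, and plates sit one parasite generation at 37 C in 5% CO2. Detection reagent is then added and luminescence measured.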
Pf growth 96h: inhibits malaria parasite growth, 96 h; P. falciparum luciferase reporter growth, 96 h; Potency, µM (doses to about 28.7 µM), without a hit: top-dose activity change, negative = inhibition, hits mostly inhibitors; 6.9% of 320,000 active; also: potency is read from the fitted curve at half-maximal effect; % is scaled to controls: 0 for no effect and ±100 for the full control effect
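Two parasite generations (96 h, 37 C, 5% CO2) of compound exposure in infected erythrocytes (0.05% parasitemia, 2% hematocrit). Luciferase-reporter P. falciparum; decreased luminescence indicates inhibited growth, aimed at apicoplast-acting delayed death.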
CHX counter: counter-screen for Shiga toxin inhibitors: cycloheximide protein synthesis inhibition; cell reporter, cycloheximide protein synthesis inhibition counterscreen; max response, %; 12% of 300,000 active; AID 2314; in the data active = max response mostly above about 13%, no sharp cut-off; inactive = mostly below about 14%; also: read at 38.3 µM for the half of the compounds with a filed dose; 0% is about no effect
The depositor's hits bear a star; i = inactive; ? = inconclusive; . = no result shown; [ ] = dose if it differs, or a comment. Unless noted, calls follow the shape of the dose curve; as a rule, active = well fitted inhibition curve with a large enough effect; inconclusive = small, poorly fitted or top-dose-only effect, or another doubt; inactive = no such curve, though single readings can be large or run the other way.

SMILES	Shiga toxin inh	Pf growth 48h	Pf growth 96h	CHX counter
COc1ccc(-c2oc3ccc(-c4ccc(OC)nc4)cc3c2C#CC2(O)CCCCC2)cc1	7	?	5.9µM*	0
Cc1nc(-c2ccc(C(F)(F)F)cc2)sc1C(=O)NN	37	?	-57%	15*
Cc1cccc(N2CCN(C(=O)c3ccc(Cl)c(NC4=NC5CS(=O)(=O)CC5S4)c3)CC2C)c1 (stereo not drawn)	-8	-24%	-2%	-3
Cc1nc(-c2cccnc2)sc1C(=O)Nc1cccc(C(F)(F)F)c1	-15	?	12µM*	-1
COc1ccc2c(c1)c(C)cc[n+]2Cc1ccccc1	-9	?	0%	-4
Cc1ccc2oc(=O)n(CC(=O)OC(C)C)c2c1	-7	0%	10µM*	-2
CCCC(C(=O)NCCC(C)C)N(Cc1ccccc1)C(=O)c1snc(C(N)=O)c1N (stereo not drawn)	-6	?	48%	-3
O=C(OCc1csc(Nc2ccccc2)n1)c1ccc(Cl)cc1	-4	14%	76%	-1
COc1ccc(OCC(=O)NNC(=O)C(=O)Nc2ccc(C)cc2)cc1	14	0%	67%	24*
CCNC(=S)Nc1ccc(N(c2ccccc2)C(C)C)cc1	57*	0%	.	17*
COc1cc(OC)c(C(=O)O/N=C(\N)c2cccc(C)c2)cc1OC	82*	?	-8%	50*
O=C(CCC1CCCN(C(=O)c2ccc3c(c2)OCO3)C1)NCc1ccc(F)c(F)c1 (stereo not drawn)	41*	?	?	15*
COc1ccc(NC(=O)C2CCCN(S(=O)(=O)c3cccnc3)C2)c(OC)c1 (stereo not drawn)	-22	.	-1%	-10
O=C(CSc1nc2c(cnn2-c2cccc(Cl)c2)c(=O)[nH]1)NCCC1=CCCCC1	.	-12%	6%	.
C=C(C)CCC(C)N1CCC(n2nccc2NC(=O)CCOc2ccccc2)CC1 (stereo not drawn)	-5	-5%	?	-1
Cc1ccccc1CN1CCNC1=O	15	9.3µM*	25%	4
COc1ccc(N2C(=O)c3ccccc3NC2(C)C)cc1	73*	219%	?	15
CC1=C2C3OC(=O)C(C)[C@@H]3CC[C@](C)(O)C2C2C3C4C5(C12)[C@H]1OC(=O)[C@@H](C)C1CC[C@]4(C)O[C@]5(C)[C@@H]3O (stereo partly drawn)	4	-4%	8%	8
COc1cc2oc3ccccc3c(=O)c2cc1OC	18	20%	-12%	14
CCn1cnc2sc(C(=O)Oc3ccc(Br)cc3)c(C)c2c1=O	64*	54%	2.9µM*	30*
O=C(CSc1nnc(C2CCCCC2)n1Cc1ccccc1)NCc1ccco1	24	-15%	.	16*
CC(C)OC(=O)CSc1nc(N2CCOCC2)c2c(c1C#N)CC(C)(C)OC2	-5	4.7µM*	?	-9
CCCCN(C)C1CCN(C(=S)Nc2cccc(SC)c2)CC1	-12	17%	?	1
CCOC(=O)Cn1c(=O)oc2cc(S(=O)(=O)N3CCCC(C)C3)ccc21 (stereo not drawn)	11	-29%	40%	2
COc1cccc(/C=C/C(=O)OCC(=O)NCCC2=CCCCC2)c1	24	25%[5.75 µM]	12%	6
SMILES	Shiga toxin inh	Pf growth 48h	Pf growth 96h	CHX counter
CCOC(=O)Cn1cnc2sc(C(=O)OC)c(C)c2c1=O	25*	14%	60%	11
Cc1ccc(CSCCNC(=O)CSc2ccccc2)cc1	-2	-4%	-21%	-2
Cc1ccc(OCC(=O)N(Cc2cccc(F)c2)C2CCS(=O)(=O)C2)cc1 (stereo not drawn)	-4	?	10µM*	-1
CC(NC(=O)c1cc(-c2ccncc2)nc2ccc(Cl)cc12)C1CCCO1 (stereo not drawn)	38*	?	-22%	13*
CC(C)n1nnc2cc(C(=O)O)ccc21	-4	.	.	11
O=C(CNS(=O)(=O)c1cccs1)N1CCCCC1	30	14%	?	8
O=C(COc1ccccc1[N+](=O)[O-])NNC(=O)Nc1cccc2ccccc12	-2	-27%	-5%	8
CC(=O)Nc1ccc(OCC(=O)NCc2ccccc2)cc1	-4	13%	3%	1
O=S(=O)(c1ccccc1)c1nc(-c2ccco2)oc1Nc1ccccc1	90*	?	?	25*
CCC(=C(c1ccc(OC)cc1)c1ccc(OC)cc1)c1cn(CC(O)CN(CCO)CCO)c2ccccc12 (stereo not drawn)	-5	9.3µM*	?	-3
COc1cccc(CNC(=O)Cc2nc3nc(C)cc(C)n3n2)c1	-6	-10%	?	-4
CN(C)S(=O)(=O)c1ccc(C(=O)NCCN2C(=O)S/C(=C\c3cccnc3)C2=O)cc1	-6	?	?	14
Cc1cc2cc(C#N)c(NCCNC(=S)NCCCN3CCOCC3)nc2cc1C	-5	13µM*	223%	-3
CCOC(=O)c1cn(CC)c2ccc(Br)cc2c1=O	23	5.2µM*	12µM*	1
CCOc1ccc(C(=O)NCC(=O)OCc2csc(-c3ccccc3)n2)cc1	3	35%	0%	15
COc1ccc(CCn2nnnc2C(CC(C)C)N2CCN(c3ncccn3)CC2)cc1OC (stereo not drawn)	-5	.	2%	-1
O=C(c1cc2ccccc2oc1=O)N(Cc1ccccc1F)C1CCS(=O)(=O)C1 (stereo not drawn)	60*	19%	5.2µM*	31*
O=c1[nH]c(-c2ccc(O)cc2)nc2scc(-c3cccs3)c12	108*	36%	2%	80*
COc1ccc(OCC(=O)Nc2ccc(Cl)cc2)cc1	61*	6%	-12%	19*
CC1CN(S(=O)(=O)c2cccc(C(=O)N(CCc3ccccc3)Cc3ccccc3)c2)CC(C)O1 (stereo not drawn)	.	2.9µM*	?	.
COc1ccccc1CNC(=O)C(CC(C)C)NS(=O)(=O)c1ccc2c(c1)oc(=O)n2C (stereo not drawn)	-10	.	-33%	-5
Cc1ccccc1Nc1nc(N)nc(CSc2nc3ccccc3c(=O)n2CCCO)n1	22	7.4µM*	.	-2
Cc1ccccc1Nc1nnc(SCC(=O)NCc2ccco2)s1	-9	-10%	0%	1
O=C(CCS(=O)(=O)c1cccs1)N1CCN(c2ccc(F)cc2)CC1	79*	25%	16%	41*
Cc1ccc2c(c1)N(C(=O)CCC(=O)N1CCC(C(N)=O)CC1)CCO2	-2	-3%	19%	-4
SMILES	Shiga toxin inh	Pf growth 48h	Pf growth 96h	CHX counter
COc1cc(NC(=O)COC(=O)c2ccc(C)c(S(=O)(=O)N3CCCCC3)c2)c(C)cc1[N+](=O)[O-]	57*	6%	?	72*
COc1ccc(C(=O)n2c(SC)nc3cc4c(cc32)OCCO4)cc1	52*	43%	-2%	49*
O=C(COC(=O)CNS(=O)(=O)c1c(Cl)cccc1Cl)Nc1ccccc1Sc1ccccc1	9	-1%	44%	1
OC[C@@H]1CCCN1Cc1nc(-c2cccs2)no1	51*	19%	?	19*
O=C(Nc1ccc(Cl)cc1)N1CCN(c2ccc3nnc(-c4ccc(F)cc4)n3n2)CC1	8	9.3µM*	?	5
O=C(NC(=S)Nc1ccc(O)cc1)C1CCCC1	.	94%	71%	.
COCCN(C(=O)c1snc(C(N)=O)c1N)C(C(=O)NC1CCCCC1)c1ccc(OC)c(OC)c1 (stereo not drawn)	-6	-30%	99%	-3
COc1ccccc1NC(=O)c1cnc(SCC(=O)NCCc2ccccc2)n(C)c1=O	.	-18%	-3%	.
